Data from PubChem BioAssay AID624491 (Broad Institute, 2012).
In all, about 1,800 compounds went through this assay and about 1,400 (78%) were called active. Another 2% or so got no clear call; they are omitted.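 The calls were made as follows: active = fitted curve crossing a set activation limit at or below the highest valid dose tested; inconclusive = flat fit at 30 to 70% activation, or poor fit; inactive = the rest, including signal decreases.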 So high a share suggests a set chosen from earlier hits. A selection follows. Potency and affinity values are given separately.

test: blockers of NLG process in reporter cells – D54 ERlucT cells, luminescence, cherry-picks, dose response (AID 624491); details: D54 ERlucT glycosylation luciferase reporter, 24 h, 100% = twice neutral-control luminescence; series mostly up to 19.5 µM; activation (NLG inhibition): at the top concentration;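 also: signal gain reflects blocked N-linked glycosylation of a luciferase reporter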

Activation (NLG inhibition), inactive:
COc1cc(-c2cc(-c3ccc(O)cc3)nc(N)c2C#N)ccc1O 32.1%, COc1ccccc1-c1cc(NC=O)c2ncc(-c3cccc(C(C)=O)c3)n2c1 -5.59%, COC(=O)c1cccc(NS(=O)(=O)c2ccc(OC)cc2)c1C 34.1%, O=C(CC1Sc2ccccc2NC1=O)NNc1cccc(Cl)c1Cl (configuration not stated) 12%, Cc1c(O)cc2c(c1O)C(=O)CC(c1ccccc1)O2 (configuration not stated) 17.8%, CCc1nc(SCC(=O)c2ccc3c(c2)OCCO3)c2ccccc2n1 10.9%, Cc1ccc(C(C)C)c(OCc2nnc(SCC(=O)Nc3ncc(C)s3)n2C)c1 45%, COc1ccc(/C=C2\N=C(c3ccccc3Cl)NC2=O)cc1 20.3%, CCc1ccc(OCC(=O)Nc2ccncc2)c(Br)c1 7.78%, O=C(/C=C/c1cccnc1)c1ccc([N+](=O)[O-])cc1 -16%, NC1=NC(c2ccc(Cl)cc2)C(C(=O)c2ccccc2)N1 (configuration not stated) 51.4%, COc1ccc(S(=O)(=O)Nc2cccc3ccc(O)cc23)cc1 29.7%, O=C(CCN1C(=O)/C(=C\c2ccccc2)SC1=S)N1CCCCC1 -1.63%, Cc1ccc(CNC(=O)Cc2ccc(-n3c(=O)[nH]c4ccsc4c3=O)cc2)cc1 35.2%, CCOc1ccc(-n2c(C)cc(C(=O)CCl)c2C)cc1 25.7%, COC(=O)c1c(NC(=O)CN2C(=O)NC3(CCC(C)CC3)C2=O)sc2c1CCC2 (configuration not stated) 17%, COC(=O)CNC(c1ccccc1Cl)c1cc(Br)ccc1NC(=O)CCN1CCOCC1 (configuration not stated) -5.06%, COc1ccc(CC(=O)Nc2ccc(-c3ccc4nnc(C)n4n3)cc2)cc1OC 4.46% [at 5 µM], N#CCC(CNc1ncc(C(F)(F)F)cc1Cl)OC(=O)c1ccc(Cl)cc1Cl (configuration not stated) 18.6%, Cc1cccn2c(=O)c3cc(C(=O)N4CCCCC4)sc3nc12 -15% [at 5 µM], COc1ccc(-c2oc3cc(O)c(OC)c(O)c3c(=O)c2OC)cc1 58%, Cc1cccc(N2C(=O)CC(N3CCN(C(=O)c4ccccc4)CC3)C2=O)c1 (configuration not stated) -1.39%, CC1=C(n2ccnc2)CCC1=O 37.6%, O=C1CCCC2=C1C(c1ccc(Cl)cc1)n1c(s/c(=C\c3ccc4ccncc4c3)c1=O)=N2 (configuration not stated) 28%, O=c1cc(N2CCN(c3ccccc3Cl)CC2)[nH]c(=O)n1Cc1ccc(F)cc1 25%, Nc1c(N(CCC2=CCCCC2)C(=O)COc2ccc(F)cc2)c(=O)[nH]c(=O)n1Cc1ccccc1 62.4%, O=C(N/N=C/c1ccc2c(c1)OCO2)c1cccc2ccccc12 10.1%, COc1cccc(/C=N/NC(=O)c2[nH]nc3c2CCc2ccccc2-3)c1 5.49%, CC(C)(C)c1ccc(C(=O)NNC(=O)c2cccc(Br)c2)cc1 818%, COc1ccc(/C=C/C(=O)c2ccc3c4c(cccc24)CC3)cc1OC -43.1%, COc1ccc(NC(=O)c2cnc(SC)nc2)cc1 75.1%, COc1ccc(/C=C/C(=O)c2c(O)cc(OC)cc2OC)cc1 40.4%, CCN(CC)Cc1cc(Nc2c3ccccc3nc3c4ccccc4n(C)c23)cc(CN(CC)CC)c1O 49.9%, CCOC(=O)c1c(C)[nH]c(-c2csc(N)n2)c1C 20.4%, CCOC(=O)c1[nH]c(C)c(C(=O)Nc2cc(Cl)ccc2C)c1C 14.7%, CCOC(=O)c1[nH]c(COC(=O)CCOc2ccccc2OC)c(C(=O)OCC)c1C 12.1%, CCN(CC)c1ccc(C(=O)n2cnc3ccccc32)cc1 16.8%, CC(=O)N1c2ccccc2C(=O)C1N(C)c1ccc(C)cc1 (configuration not stated) -0.122%, COCCNc1nc(-c2ccccc2CO)c2sc(-c3ccccc3)cc2n1 16.9%, CCOC(=O)c1ccc(-n2cccc2/C=C2\NC(=O)NC2=O)cc1 19.5%, O=C(N/N=C\c1cccnc1)c1cc(-c2ccccc2)nc2c(Cl)cccc12 33.7%, O=C(/C=C/c1ccc([N+](=O)[O-])s1)N1CCCCC1 -28.1%, CCN(c1ccccc1)S(=O)(=O)c1ccc(C(=O)NC2CCN(Cc3ccccc3)CC2)cc1 16.6%, Cc1nnc2n(c1=O)N=C(c1ccc(Cl)cc1)CS2 -6.13%, O=C(CN1C2=NCCCN2c2ccccc21)c1ccc([N+](=O)[O-])cc1 36%, CC(C)(C)S(=O)N1Cc2cc(C(=O)NCC(F)(F)F)nc(-c3cccc(-c4cccc(F)c4)c3)c2[C@@H]1CCO (some centres not stated) -12.7%, Cc1cnc(C(=O)OCC(=O)NC2CCCCCCC2)cn1 16.8%, Cc1ccc(-c2nn(-c3ccccc3)cc2NC(=O)CCl)cc1 -46.9%, COc1ccccc1NC(=O)Cn1nnc(-c2ccccc2NC(=O)c2ccco2)n1 45.5%, CCc1cccc(NC(=O)CN2C(=O)NC3(CCCCCCC3)C2=O)c1 34%, O=C(CN1C(=O)NC2(CCCCC2)C1=O)Nc1ccc2c(c1)CCC2 44.6%, Cc1ccc(C)c(N2CCN(S(=O)(=O)c3ccc(-c4ccc(=O)[nH]n4)o3)CC2)c1 86.2%, Cn1cnc([N+](=O)[O-])c1Oc1ccc2ccccc2c1 1.95%, CCn1c(=O)cc(C(=O)OC)sc1=Nc1ccc(F)c(F)c1 26%, O=C1c2cccc3c([N+](=O)[O-])ccc(c23)C(=O)N1CC1CCCO1 (configuration not stated) 16.3%, O=c1cc(-c2ccccc2)[nH]n1-c1nc2ccccc2[nH]1 -34.9%, Nc1cc2c(cc1Br)-c1c(C(=O)O)cccc1C2O (configuration not stated) 8.32%, CO/N=C/c1ccc(OC)c(Oc2nc(OC)cc(OC)n2)c1 60.6%, O=C(COc1ccc(/C=N/NC(=O)c2cc3ccccc3o2)cc1Br)Nc1ccccc1 103%, CCCCCC[n+]1ccccc1/C=C/c1ccc(N(C)C)cc1 5.17%, CCC1=Nc2cc(C(=O)NCc3ccco3)ccc2Sc2ccc(Cl)cc21 50.7% [at 5 µM], Cc1nnc2ccc(-c3ccc(NC(=O)c4ccco4)cc3)nn12 61.9%, O=C(COc1ccc(/C=N/NC(=O)c2cc3ccccc3o2)cc1Cl)Nc1ccccc1 -67.6%, CCn1cc2nc(SCC(=O)Nc3ccc(OC)cc3OC)n(Cc3ccc(OC)cc3)c(=O)c2n1 -4.31%, COc1ccc(NC(=O)CSc2nc3ccsc3c(=O)n2Cc2ccccn2)c(OC)c1 9.56%, CC(=O)c1ccc(Nc2c3c(nc4ccccc24)CCCC3)cc1 52.1%, COc1cc(Nc2c3ccccc3nc3ccccc23)cc(OC)c1OC -81.2%, COC(=O)c1cccc(Nc2c3c(nc4ccccc24)CCC3)c1 39.7%, CCN(c1ccccc1)S(=O)(=O)c1ccc(N)c(OC)c1 27.8%, c1ccc(CCNc2nc(-c3ccccn3)nc3ccccc23)cc1 -27%, COc1ccc(C2=NOC(C(=O)NCc3ccco3)C2)cc1OC (configuration not stated) 10.5%, COc1cccc(C2=NOC(C(=O)NCc3ccco3)C2)c1 (configuration not stated) -0.205% [at 5 µM], COc1cc(CNc2ccc(O)cc2)cc(Br)c1OCc1ccccc1 -8.22%, COc1cc(C(=O)OCC(=O)c2cc(C)n(C)c2C)cc(OC)c1OC 20.3%, COc1cc(C(=O)OC2CCCCC2=O)cc(OC)c1C (configuration not stated) 41.1%, CN(C)CCCN(C(=O)c1ccc(S(=O)(=O)N2CCc3ccccc3C2)cc1)c1nc2ccc(F)cc2s1 -14.2% [at 5 µM], Cc1ccc(S(=O)(=O)N2CCCCC2CCNC(=O)C(=O)NCc2ccco2)cc1 (configuration not stated) 23.6%, O=C(CSc1ncnc2nc[nH]c12)c1ccc([N+](=O)[O-])cc1 11.9%, CCOC(=O)/C=c1/s/c(=C\c2c(OC)ccc3ccccc23)c(=O)n1CC(=O)NCC1CCCO1 (configuration not stated) 23.7%, CCOC(=O)c1[nH]c(C)c(C(=O)Nc2cccc(Cl)c2C)c1C 20.9%, Cc1ccc2c(CNCc3ccccc3)cc(=O)oc2c1 39.2%, CCOC(=O)n1c(=O)n(Cc2ccc(OC)cc2)c2ccccc21 8.03% [at 5 µM], FC(F)(F)c1nnc2c(Sc3ccc(Cl)cc3)nc3ccccc3n12 30.9%, CC(=O)c1cccc(-c2ccnc3c2CC(C(=O)NCCc2ccccc2)O3)c1 (configuration not stated) 12.8%, Cc1[nH]c2ccc(C(=O)OC(C)C(=O)NCc3ccccc3)cc2c1C (configuration not stated) 7.75%, COc1ccc(-c2cc(-c3ccccc3)c(C#N)c(S(C)=O)n2)cc1 (configuration not stated) 1.33%, C/C(CC(=O)NCc1ccc(Cl)cc1)=N\NC(=O)COc1ccc(C)cc1Br 37.5%, CC(=O)N1N=C(c2ccccc2)OC1c1ccc([N+](=O)[O-])s1 (configuration not stated) 49.5%, CC1CN(C(=O)/C=C/c2ccc([N+](=O)[O-])s2)CC(C)O1 (configuration not stated) -5.48%, CCOC(=O)c1c(C)c(C(=O)Nc2ccc(N(C)C)cc2)c(C)n1CC 44.7%, CC(Nc1nc(-c2cccnc2)nc2ccccc12)c1ccc(F)cc1 (configuration not stated) 48.9%, Cc1ccc(Nc2nc(-c3cccnc3)nc3ccccc23)cc1 8.8%, O=C1c2ccccc2C(=O)C12OC2c1ccc(Cl)cc1Cl (configuration not stated) 68.1%, Cc1ccc2nc(SCC(=O)Nc3ccc4sc(C)nc4c3)c(C#N)cc2c1 -4.3% [at 5 µM], CCCCCCCCCCn1c2c(c(=N)c3c1CCC3)CCC2 86.7%, CCCn1c(=N)n(CC(=O)c2ccc([N+](=O)[O-])cc2)c2ccccc21 6.58%, Cn1c(Cl)cnc1C1CC(=O)c2cc(Cl)ccc2O1 (configuration not stated) -17.9%, COc1ccc(OC)c(/C=C/c2ccc3cccc(O)c3n2)c1 -43%, COc1ccc(NC(=O)c2cccc(Oc3ccccc3)c2)cn1 34.3%, Cn1c(SCC(=O)c2ccccc2)ncc(C(=O)Nc2ccc(F)cc2)c1=O 63.3%, Cn1c(SCC(=O)c2ccccc2)ncc(C(=O)Nc2ccccc2)c1=O 80.2%, CCOc1ccc(Nc2nnc(SCc3nc4ccccc4c(=O)[nH]3)s2)cc1 117%, CC1=Nc2cc(C(=O)NCC3CCCO3)ccc2Sc2ccc(Br)cc21 (configuration not stated) -2.76%, CC1(C(=O)NCc2ccccc2)Cc2c(-c3ccc(C(N)=O)cc3)ccnc2O1 (configuration not stated) 36.3%, CC(=O)Nc1ccc(-c2ccnc3c2CC(C)(C(=O)NCc2ccco2)O3)cc1 (configuration not stated) 38.4%, CC1(C(=O)NCc2cccs2)Cc2c(-c3ccc(C(N)=O)cc3)ccnc2O1 (configuration not stated) 39.6%, O=C(NCCN1C(=O)S/C(=C\c2cccc(Cl)c2Cl)C1=O)C1=COCCO1 44.8%
